UCHL1 inh = inhibitors of human UCHL1 deubiquitinase; purified UCHL1, Ub-rhodamine cleavage fluorescence; inhibition, % at 20 µM; 0.2% of 47,000 active
USP10 inh = blocks human USP10 ubiquitin-rhodamine cleavage | 1.1% of 47,000 active | inhibition, % at 20 µM | purified USP10, Ub-rhodamine fluorescence, 60 min | AID 1645856
USP7 block = blocks human USP7 ubiquitin-rhodamine cleavage; 0.3% of 47,000 active; Q93009; inhibition, % at 20 µM; purified USP7, Ub-rhodamine cleavage fluorescence; AID 1645854
Target sequence (Q93009 whole entry, looked up): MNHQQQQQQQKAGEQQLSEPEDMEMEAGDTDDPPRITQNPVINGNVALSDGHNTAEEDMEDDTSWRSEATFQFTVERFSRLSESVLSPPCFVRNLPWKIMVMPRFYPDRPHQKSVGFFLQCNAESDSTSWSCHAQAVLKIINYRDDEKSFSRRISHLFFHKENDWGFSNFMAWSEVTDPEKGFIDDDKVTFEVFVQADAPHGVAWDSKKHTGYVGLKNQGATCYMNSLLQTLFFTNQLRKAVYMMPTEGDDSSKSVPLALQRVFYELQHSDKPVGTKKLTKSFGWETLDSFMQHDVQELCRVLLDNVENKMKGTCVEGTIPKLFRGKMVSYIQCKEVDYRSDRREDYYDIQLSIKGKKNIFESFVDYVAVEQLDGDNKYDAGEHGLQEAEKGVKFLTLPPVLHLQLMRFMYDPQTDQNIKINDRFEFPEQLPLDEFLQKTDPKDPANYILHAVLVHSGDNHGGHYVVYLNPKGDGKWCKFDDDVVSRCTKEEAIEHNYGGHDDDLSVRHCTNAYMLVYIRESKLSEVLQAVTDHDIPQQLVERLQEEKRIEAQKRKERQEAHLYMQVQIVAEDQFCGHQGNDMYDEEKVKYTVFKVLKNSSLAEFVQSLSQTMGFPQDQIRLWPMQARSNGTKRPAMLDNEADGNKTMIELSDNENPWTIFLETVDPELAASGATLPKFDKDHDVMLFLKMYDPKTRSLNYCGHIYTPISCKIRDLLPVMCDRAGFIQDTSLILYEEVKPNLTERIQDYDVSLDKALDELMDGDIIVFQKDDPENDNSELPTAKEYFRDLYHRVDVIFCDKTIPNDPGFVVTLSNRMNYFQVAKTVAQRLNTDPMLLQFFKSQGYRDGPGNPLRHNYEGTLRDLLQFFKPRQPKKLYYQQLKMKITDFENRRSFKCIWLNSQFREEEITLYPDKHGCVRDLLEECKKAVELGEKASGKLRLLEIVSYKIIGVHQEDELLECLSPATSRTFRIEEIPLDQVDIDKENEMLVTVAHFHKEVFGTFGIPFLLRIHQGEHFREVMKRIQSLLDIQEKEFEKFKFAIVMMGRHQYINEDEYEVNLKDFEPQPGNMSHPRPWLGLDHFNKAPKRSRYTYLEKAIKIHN
OTUD3 block = inhibitors of human OTUD3 deubiquitinase. Q5T2D3. purified OTUD3, Ub-rhodamine fluorescence, 2 h. inhibition, % at 25 µM. 0.7% of 47,000 active
Each line names hits and unclear results; the compound was inactive in the other large screens. Most compounds without a hit are left out; they make up all but 1.7% or so of the library. Cut-off read from the data, not from the text of the source: active = inhibition above about 30%; inactive = the rest.

CCOc1ccc(-n2c(SCC(=O)Nc3ccc(C)cc3)nnc2-c2c[nH]c3ccccc23)cc1	USP10 inh 70.5
Cc1ccc(C)c(Nc2nc(NCc3ccccc3)c3ccccc3n2)c1	OTUD3 block 32.9
Cc1ccc(CNC(=O)C2CC(=O)N(c3ccc(OCC(=O)Nc4ccc(C)cc4C)cc3)C2)cc1 (centres undefined)	none
O=C(COc1cccc(C(=O)NCc2ccccc2)c1)Nc1ccc(Oc2ccccc2)cc1	OTUD3 block 40.1
COc1cc(NC(=O)Cc2ccccc2)ccc1NC(=O)c1cc2ccccc2o1	USP10 inh 33.9
COc1ccc(-c2onc(C)c2C)cc1S(=O)(=O)NCc1ccc(F)cc1	USP10 inh 58.2
O=C(CSc1nnc2ccc(-c3ccccc3)nn12)Nc1ccc(F)cc1	none
COc1ccc(-n2c(=O)c3ccc(C(=O)NCCc4ccccc4)cc3n(CC(=O)NCCC3=CCCCC3)c2=O)cc1	USP10 inh 55.0
N#Cc1c(N)nc2c(c1-c1ccccc1)CCc1ccccc1-2	none
COc1ccc(C2/C(=C(\O)c3ccccc3)C(=O)C(=O)N2c2nc3ccc(F)cc3s2)cc1 (centres undefined)	USP10 inh 41.5
Cc1cc2cc(CNC3CCCCC3C)c(=O)[nH]c2cc1C (centres undefined)	none
O=C(COc1ccc(N2CC(C(=O)NCc3ccccc3)CC2=O)cc1)Nc1ccc(F)cc1 (centres undefined)	none
O=C(NCCc1nc2ccccc2n1CCCOc1ccccc1Cl)C1CCCCC1	USP10 inh 30.8, OTUD3 block 33.2
CC(C)(C)c1ccc(Cn2nnc3c(=O)[nH]c(C4CCN(S(=O)(=O)c5ccc(S(=O)(=O)NC6CCCC6)cc5)CC4)nc32)cc1	none
Cc1ccc(C(=O)O)cc1NC(=O)C(Sc1cccc(NC(=O)c2cccc(Cl)c2)c1)c1ccccc1 (centres undefined)	USP10 inh 34.1
CCCOc1ccc(C2CN3C(=O)N(c4ccc(OC)cc4)C(=O)[C@]3(C)c3[nH]c4ccccc4c32)cc1OCC (some centres undefined)	none
Cc1ccc(C2/C(=C(\O)c3ccc(F)cc3)C(=O)C(=O)N2c2nc3ccc(F)cc3s2)cc1 (centres undefined)	none
CC(=O)c1oc2nc3c(c(-c4ccc(Cl)cc4)c2c1N)CCc1ccccc1-3	OTUD3 block 37.4
O=C(Cn1c(=O)c2ccccc2n(CC(=O)Nc2ccc(F)c(Cl)c2)c1=O)NCc1ccco1	OTUD3 block 48.7
CCN1CCN(c2nc(NCc3ccccc3)c3cnn(C)c3n2)CC1	none
CS(=O)(=O)c1ccc(N2CCCN(C(=O)c3ccco3)CC2)cc1	none
Cc1ccc(S(=O)(=O)NC(=O)C2CCCCC2)cc1	none
Cc1cc(C)cc(NC(=O)Nc2ccccc2OCc2cc(=O)n3c(ncn3C(C)C)n2)c1	USP10 inh 39.8
CCOc1ccc(-c2ccc3nnc(SCC(=O)Nc4ccc(F)cc4)n3n2)cc1	USP10 inh 37.9
O=C(NCCCN1CCOCC1)c1ccc(CS(=O)c2ccccc2)o1 (centres undefined)	none
COc1ccc(-c2n[nH]n3c2nc(=O)c2ccc(C(=O)NCc4ccco4)cc23)cc1	none
Cc1ccc(Cn2nnc3c(=O)[nH]c(C4CCN(S(=O)(=O)c5ccc(S(=O)(=O)NC6CCCC6)cc5)CC4)nc32)cc1	USP10 inh 33.7
Cc1ccc(C)c(OCCCn2c(CCNC(=O)C3CCCCC3)nc3ccccc32)c1	none
Cc1ccc(NC(=O)Cn2c(=O)n(CCCCC(=O)NCc3ccco3)c(=O)c3ccccc32)cc1C	none
O=C(COc1ccc(N2CC(C(=O)NCc3ccc4c(c3)OCO4)CC2=O)cc1)Nc1ccc(F)cc1 (centres undefined)	USP10 inh 49.4
COc1cc(OC)cc(-n2c(=O)c3ccccc3n(CC(=O)NCCC3=CCCCC3)c2=O)c1	none
CC(=O)Nc1ccc(S(=O)(=O)N2CCC3(CC2)NCCN=C3NC2CCCCC2)cc1	none
O=C(CSc1ccc2nnc(-c3cccc(F)c3)n2n1)N1CCCc2ccccc21	OTUD3 block 39.8
O=C(CCCCn1c(=O)c2ccccc2n(CC(=O)Nc2ccc(F)c(Cl)c2)c1=O)NCc1ccco1	none
CO[C@H]1/C=C/[C@@](C)(O)/C=C/C(=O)O[C@H](C)C(C)C(O)C/C=C/1C (some centres undefined)	none
COc1ccc(CNC(=O)c2ccc3c(=O)nc4c(-c5cccc(C)c5)n[nH]n4c3c2)cc1	USP10 inh 41.1
CCOC(=O)c1ccc(NC(=O)Cn2c(=O)n(-c3ccc(CC(=O)NCc4ccco4)cc3)c(=O)c3ccccc32)cc1	USP10 inh 33.3
Cc1ccc(-n2c(=O)c3ccc(C(=O)NCc4ccco4)cc3n(CC(=O)NCCC3=CCCCC3)c2=O)cc1	USP10 inh 44.5
COCCn1c(SCC(=O)Nc2ccc(OC)cc2)nnc1-c1c[nH]c2ccccc12	none
O=C(NC1CCCCCC1)c1cccc(S(=O)(=O)Nc2cc(C(F)(F)F)ccc2Cl)c1	USP10 inh 52.5
O=C(NC[C@H]1OC[C@@H]2CCN(Cc3ccco3)C[C@@H]21)c1cnccn1	none
O=C(NC1CC1)C1c2ccccc2C(=O)N(Cc2ccccc2)C12CCCC2 (centres undefined)	none
CC1(C)Oc2ccccc2[C@H]2OCC3(CCN(C(=O)c4ccc5n[nH]nc5c4)CC3)C[C@@H]21	none
Cc1noc(-c2cccc(OCC(=O)NCC3CCCO3)c2)n1 (centres undefined)	none
Cc1ccc(C)c(S(=O)(=O)Nc2cc(-c3ccncc3)no2)c1	none
Cc1ccc(C(O)=C2C(=O)C(=O)N(CCN3CCOCC3)C2c2cccc(O)c2)cc1 (centres undefined)	none
O=C(Nc1ccc(NS(=O)(=O)c2cccc(C(=O)N3CCCc4ccccc43)c2)cc1)c1ccccc1	none
COC(=O)c1ccccc1NC(=O)Cn1c(=O)n(Cc2ccc(C(=O)NCc3ccco3)cc2)c(=O)c2ccccc21	USP10 inh 32.4
CCOC(=O)c1ccc(NC(=O)Cn2c(=O)n(CC(=O)NCc3ccco3)c(=O)c3ccccc32)cc1	USP10 inh 35.1
CCN(CC)C(=O)CN1CCCC(c2ncncc2-c2cc(C)no2)C1 (centres undefined)	OTUD3 block 30.2
COc1ccc(C2/C(=C(\O)c3ccccc3)C(=O)C(=O)N2c2cccc(C(F)(F)F)c2)cc1 (centres undefined)	USP10 inh 30.5
O=C(Cc1ccc(-n2c(=O)c3ccccc3n(CC(=O)Nc3ccc(F)cc3F)c2=O)cc1)NCc1ccco1	none
Cc1ccccc1NC(=O)Nc1ccccc1OCc1cc(=O)n2cccc(C)c2n1	USP10 inh 40.2, OTUD3 block 39.6
C=C1CCC2C(C)(CCC=C(C)C)C(OC(C)=O)CCC2(C)C1Cc1c(O)c(C)c(C)oc1=O (centres undefined)	USP10 inh 31.9
COc1ccccc1CNc1ncc(C(=O)NC2CCCCC2)c(C)n1	none
COc1cccc(S(=O)(=O)NC2CCN(c3ccccc3)C2=O)c1 (centres undefined)	none
COc1ccc2c(CNCCc3ccccc3)c(C(=O)O)[nH]c2c1	none
COc1ccccc1CN(C)C(=O)CSc1nc2ccccc2[nH]1	none
